# Assay outcomes: PubChem BioAssay, several laboratories
# Rows were chosen to be rich in hits. Some 3.9% of all compounds tested hit in one or more screens of this group.
# CR mimetic SO – reduction of superoxide in aged yeast, primary screen, HTS; S. cerevisiae aged cells, superoxide DHE fluorescence; active compounds read low; actives 0.18% (n = 330,000); superoxide response (% of plate mean), % at 10 µM; AID 2690, 2010;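 active = superoxide response under a set limit, about three screen SD below normal, cut at about 65% in these data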;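 note: yeast aged for seven days with compound at 30 °C before DHE staining; 100% = average MFI of all compound-treated wells on the plate with controls excluded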
# PLC-beta3 inh – human PLC-beta3 inhibitors, primary screen, biochemical, fluorescence. Purified PLC-beta3, fluorogenic substrate. actives 0.18% (n = 370,000). 1-phosphatidylinositol 4,5-bisphosphate phosphodiesterase beta-3 (Homo sapiens), Q01970. inhibition, % at 12.2 µM; in the data active = inhibition above about 11%;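 note: 0% = median of compound wells on plate and 100% = full blocker control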
# sPLA2-III inh – human group III sPLA2 inhibitors, primary screen, biochemical, QFRET, BODIPY PC-A2 liposome substrate; inhibition, % at 12.2 µM; AID 743126, 2013; actives 0.56% (n = 370,000); QFRET BODIPY PC-A2 liposome hydrolysis, fluorescence; Group 3 secretory phospholipase A2 (Homo sapiens), Q9NZ20;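 active = inhibition above mean plus 3 SD of compounds lying within the high and low control bounds, cut at about 19% in these data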;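 note: 0% = median of test compound wells and 100% = no enzyme DMSO wells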
# HIF act – HIF pathway transcriptional activators, primary screen, cell-based, U2OS HRE-luciferase, luminescence. AID 1910, 2009. actives 0.32% (n = 300,000). activation, % at 7.5 µM (by protocol). U2OS HRE-luciferase reporter; normalized: DMSO 0%, desferrioxamine 100%;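 active = mean activation of at least 10% of the iron chelator positive control signal, with at least half of replicates also reaching 10%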
# PLC-gamma1 inh – PLC-gamma1 enzyme inhibitors, primary screen, biochemical, fluorescence, purified enzyme | inhibition, % at 12.2 µM | AID 720700, 2013 | 1-phosphatidylinositol 4,5-bisphosphate phosphodiesterase gamma-1 (Homo sapiens), P19174 | actives 0.84% (n = 370,000) | fluorogenic substrate; in the data active = inhibition above about 9.5%
# AHR activator – AHR activators, primary screen, cell-based, luminescence, luciferase reporter, human | actives 2.5% (n = 320,000) | activation, % at 5 µM | AID 2796, 2010 | AHR-responsive luciferase reporter cells; in the data active = activation above about 47%;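 note: 0% = vehicle wells and 100% = reference agonist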
# Numbers without * were called inactive; i = inactive; · = no result shown.
SMILES,CR mimetic SO,PLC-beta3 inh,sPLA2-III inh,HIF act,PLC-gamma1 inh,AHR activator
COC(=O)C1CN(Cc2ccc(C)cc2)CCS(=O)(=O)N1Cc1cn(Cc2ccc(F)cc2)nn1 (configuration not stated),·,0.4,-6.1,·,0.5,·
COC(=O)[C@]12C[C@H](CC(=O)N3CCN(C(=O)c4ccco4)CC3)C(=O)N(CCC3=CCCCC3)C1=C[C@H](COCc1ccccc1)O[C@@H]2C,·,3.9,-11.8,·,0.4,·
CCC/C(=N/NC(=O)c1cccc(Cl)c1)c1ccccc1,95.7,-6.1,5.7,10.3*,-6.2,1.1
COc1ccc(NC(C)=O)cc1NC(=O)c1ccc2ccccc2c1,73.2,-2.5,-0.7,0.0,-1.7,73.6*
Cc1ccc2nc(SC(C)C(=O)NC3CCCC3)[nH]c2c1 (configuration not stated),80.5,5.0,-2.8,·,-0.6,48.7*
O=C1C(Cl)=C(N2CCN(c3ccccc3[N+](=O)[O-])CC2)C(=O)c2ccccc21,145.7,-16.4,12.9,·,-11.2,70.6*
Clc1ccccc1CN1CCSCC1,94.9,3.3,3.1,0.5,5.1,0.5
O=C(NCCc1ccccc1)O[C@H]1CC[C@@]23CCCN2C(=O)CCC[C@H]3C1,·,0.6,-1.0,·,-0.6,·
CC1CCN(Cc2c(C(=O)N/N=C/c3cc(Cl)ccc3O)nnn2-c2nonc2N)CC1,97.9,-10.2,2.4,40.0*,-5.4,1.9
CC1C(O)=C(c2nc3ccccc3[nH]2)C(=N)N1c1ccccc1 (configuration not stated),87.4,-32.9,23.2*,4.3,-24.0,11.2
COc1ccc(C(=O)N/N=C/c2cccc3cccnc23)cc1,91.6,-0.6,-11.8,12.4*,1.9,4.2
COc1ccc(-c2cn3cccnc3n2)cc1NC(=O)C(C)C,101.7,i,-1.0,0.8,-482.7,49.4*
CCC(=O)NC(=S)Nc1ccc(NC(=O)c2cccc([N+](=O)[O-])c2C)cc1,101.6,2.2,-0.2,14.5*,0.7,-4.0
CC(C)C1C(=O)N(Cc2cn(CCC3OCCO3)nn2)CCS(=O)(=O)N1Cc1ccc(-c2ccc(F)cc2Cl)cc1 (configuration not stated),·,2.0,-38.5,·,4.0,·
CC(/C=N\Nc1nnc2c(n1)[nH]c1c(C)cccc12)=C\c1ccco1,113.4,-3.9,-3.6,0.0,-4.2,56.8*
COc1ccccc1N=Nc1[nH]c2ccc(C)cc2c1O,103.7,0.2,10.6,-0.1,2.2,60.4*
O=C(NCc1cccnc1)c1ccc(COc2cccc3ccccc23)o1,105.0,-9.5,-14.1,-0.8,-3.2,77.5*
O=C1CCC[C@H]2[C@@H](Cc3ccccc3)[C@@H](O)CC[C@]23CCCN13,·,2.8,1.8,·,1.2,·
COc1ccc([N+](=O)[O-])cc1NC1CCCCC1,94.4,-2.4,4.4,-1.8,-2.8,1.8
C=CCn1c(=N)n(CC(=O)c2ccc(OC)cc2)c2ccccc21,106.9,-5.0,-8.4,0.0,-0.1,66.9*
O=C(CC1Nc2ccccc2NC1=O)NCCc1ccccc1 (configuration not stated),94.7,-34.8,-9.1,0.7,-30.1,48.7*
Nc1cc([N+](=O)[O-])ccc1Nc1ccc(O)cc1,62.8*,-6.4,-34.6,0.2,1.7,16.6
O=C1C(Oc2ccccc2)C(c2ccc3c(c2)OCO3)N1CCc1ccc(F)cc1 (configuration not stated),94.4,3.7,-5.0,-1.4,4.6,71.4*
CC(=O)n1c2c(c3ccccc31)OC(N)=C(C#N)C2c1cccc(Cl)c1Cl (configuration not stated),132.9,-13.7,4.9,0.8,-14.5,48.5*
CCCC1CCC2(CCCN2CCOC(=O)Nc2ccc(OC)cc2)CC1 (configuration not stated),·,0.7,-16.7,·,-1.1,·
SMILES,CR mimetic SO,PLC-beta3 inh,sPLA2-III inh,HIF act,PLC-gamma1 inh,AHR activator
Cc1ccc(NC(=O)c2sc(N)nc2C)cc1,92.0,-3.0,3.6,1.6,1.0,61.5*
c1ccc2c(c1)nc(Nc1ccc3c(c1)OCO3)c1nnnn12,110.5,-17.0,-8.7,2.3,-9.9,120.0*
c1ccc(-c2nnc(-c3ccccn3)nn2)nc1,94.7,-8.0,1.8,2.0,-1.5,10.5
CCN(CC)CCOc1ccc(-c2c(C)c3c(ccc4ccccc43)oc2=O)cc1,·,-243.6,4.5,·,-188.5,·
O=C(N/N=C/c1ccccc1)c1cc(-c2ccc3c(c2)OCO3)n[nH]1,117.8,-0.8,-0.7,0.7,1.1,88.4*
COc1cc2c(cc1NC(=O)COC(=O)[C@@H](NS(=O)(=O)c1cccc(Cl)c1)C(C)C)oc1ccccc12,77.9,-12.2,-27.4,0.8,-13.9,57.3*
Cc1ccc(C(=O)Nc2nccs2)cc1,105.6,-23.1,2.9,1.1,-12.7,24.2
COc1ccc(NC(=O)N(C)C[C@H]2Oc3ccc(NC(=O)Nc4ccc5c(c4)OCO5)cc3C(=O)N([C@H](C)CO)C[C@@H]2C)cc1,·,-2.0,-12.4,·,-4.9,·
Cc1cc(C)c2[nH]c3nc(SCC(=O)O)nnc3c2c1,98.6,-3.6,12.1,0.9,-0.7,49.6*
O=c1cc(-c2ccccc2)oc2ccc(Cl)cc12,·,-6.1,-3.5,·,-0.2,·
CC(C)(C)S(=O)(=O)N1Cc2cc(CO)ccc2[C@@H]1CCO,·,-8.1,9.9,·,-5.1,·
Cc1c(Cl)cccc1Nc1n[nH]c(=S)s1,·,-0.4,15.8,·,2.2,·
COc1ccccc1C(=O)NNC(=O)c1cccc(O)c1,89.1,3.0,-4.0,1.6,-1.1,38.5
CCOC(=O)N(C)[C@H]1C[C@H]2c3[nH]c4c(-c5cccc(C)c5)cccc4c3CCN2C[C@H]1[C@H](C)O,·,-169.1,0.6,·,-125.0,·
CCCCS(=O)(=O)N1CCCc2nc(-c3ccc(F)cc3)ccc21,·,-8.6,1.6,·,-6.6,·
O=c1c(Oc2ccccc2F)coc2cc(OCc3cnn(-c4ccccc4)c3)ccc12,92.0,-9.4,-4.5,0.4,-8.7,0.8
COC(=O)[C@]12CCCCC=C1N(CCc1ccc(OC)c(OC)c1)C(=O)[C@H](CC(=O)N1CCC(c3ccccc3)CC1)C2,·,5.9,-5.9,·,-0.2,·
Cn1cccc([N+](=O)[O-])c1=O,·,3.0,8.8,·,3.8,·
CS(=O)(=O)N1N=C(c2cccs2)CC1c1ccccc1 (configuration not stated),98.9,-5.2,-4.4,0.4,2.0,3.1
CCN(CC)c1ncnc2c1[nH]c1ccccc12,111.5,-46.3,-1.2,-0.1,-40.6,64.6*
CCCC(=O)NC(c1ccc(C)cc1)c1ccc2cccnc2c1O (configuration not stated),80.0,·,·,124.8*,·,-1.6
CC(C)(C)CC(=O)Nc1nnc(-c2cccs2)s1,101.0,2.0,0.9,3.1,-0.4,49.9*
COC(=O)C[C@@H]1CC[C@@H]2[C@@H](COc3ccc(NC(=O)Nc4ccc(F)cc4)cc3C(=O)N2C)O1,·,0.9,-8.9,·,0.8,·
